Experimental data: the supplement of paper PMC10849652
The full data set covers some 7,900 targets. This sample favours those with a hit. About 0.6% of all pairs of compound and target were hits.

Experiments:
Assay in all cases: log2 fold change, soluble protein after heating vs DMSO (PISA); higher = thermal stabilisation; K562 cells, 10 uM, 30 min; active = over 0.2 and 3.5 SD of the protein, either way, in both replicates (recomputed)
[1] = compound: CC1=C(C=C(C=C1)NC(=O)C2=CC(=CC=C2)C(C)(C)C#N)NC3=CC4=C(C=C3)N=CN(C4=O)C
Procedure, shortened: (§1)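 Quantification of soluble protein used TMTpro 16plex LC-MS/MS, with channel sums equalised. Samples were the supernatant after 21,000xg for 90 min of pooled aliquots from K562 cells (2×10^6 cells/mL) treated with 10 μM compound for 30 min, heated for 3 min over 48°C-58°C, and extracted in PBS with 0.5% NP-40 at 4°C. Values, from duplicates, describe thermal stability against control samples on a log2 fold-change scale.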

[2] = compound: CC1=C(C=C(C=C1)NC(=O)C2=CC(=CC=C2)N(C)C)NC(=O)C3=CC=C(C=C3)O
Procedure, shortened: as §1

[3] = compound: CC1=CC=C(C=C1)SC2=C3C=C(SC3=CN=C2)C(=O)N
Procedure, shortened: as §1

[4] = compound: CC1=NC(=CC=C1)C2=C(N=C(N2)C(C)(C)C)C3=CC4=NC=CN=C4C=C3
Procedure, shortened: as §1

Nexturastat A = compound: CCCCN(Cc1ccc(C(=O)NO)cc1)C(=O)Nc1ccccc1 [Nexturastat A]
Procedure, shortened: as §1

vemurafenib = compound: CCCS(=O)(=O)Nc1ccc(F)c(C(=O)c2c[nH]c3ncc(-c4ccc(Cl)cc4)cc23)c1F [vemurafenib]
Procedure, shortened: as §1

[5] = compound: CCCS(=O)(=O)Nc1ccc(F)c(C(=O)c2c[nH]c3ncc(Cl)cc23)c1F
Procedure, shortened: as §1

[6] = compound: CCCc1cc(C)[nH]c(=O)c1CNC(=O)c1cc(-c2ccnc(N3CCN(C)CC3)c2)cc2c1cnn2C(C)C
Procedure, shortened: as §1

givinostat = compound: CCN(CC)Cc1ccc2cc(COC(=O)Nc3ccc(C(=O)NO)cc3)ccc2c1 [givinostat]
Procedure, shortened: as §1

barasertib = compound: CCN(CCCOc1ccc2c(Nc3cc(CC(=O)Nc4cccc(F)c4)[nH]n3)ncnc2c1)CCOP(=O)(O)O [barasertib]
Procedure, shortened: as §1

[7] = compound: CC[C@@H]1C(=O)N(C)c2cnc(Nc3ccc(C(=O)NC4CCN(C)CC4)cc3OC)nc2N1C1CCCC1
Procedure, shortened: as §1

volasertib = compound: CC[C@@H]1C(=O)N(C)c2cnc(Nc3ccc(C(=O)N[C@H]4CC[C@H](N5CCN(CC6CC6)CC5)CC4)cc3OC)nc2N1C(C)C [volasertib]
Procedure, shortened: as §1

[8] = compound: CC[C@H](C)N1C=C(C2=C(C=C(C=C21)C3=CN=C(C=C3)N4CCNCC4)C(=O)NCC5=C(C=C(NC5=O)C)C)C
Procedure, shortened: as §1

epoxomicin = compound: CC[C@H](C)[C@@H](C(=O)N[C@@H]([C@@H](C)O)C(=O)N[C@@H](CC(C)C)C(=O)[C@]1(CO1)C)NC(=O)[C@H]([C@@H](C)CC)N(C)C(=O)C [epoxomicin]
Procedure, shortened: as §1

[9] = compound: CCn1c(C(=O)N(C2CC2)C2CC2)cc2c3c(ncn3C)c(Nc3cc(C)n(C)n3)nc21
Procedure, shortened: as §1

[10] = compound: CCn1cc(-c2ccnc3[nH]c(-c4cccc(CN(C)C)c4)cc23)c(-c2ccc(NC(=O)N(C)C)cc2)n1
Procedure, shortened: as §1

[11] = compound: CN(C)CC(=O)Nc1ccc2[nH]c(=O)c3ccccc3c2c1
Procedure, shortened: as §1

rosiglitazone = compound: CN(CCOC1=CC=C(C=C1)C[C@H]2C(=O)NC(=O)S2)C3=CC=CC=N3 (racemic) [rosiglitazone]
Procedure, shortened: as §1

[12] = compound: CN1C2=C(C3=C1C(=O)N(N=C3)CC4=CC(=CC=C4)N)SC(=C2)S(=O)C
Procedure, shortened: as §1

[13] = compound: CN1CCC(CNc2ccc3ncc(-c4cccc(OC(F)(F)F)c4)n3n2)CC1
Procedure, shortened: as §1

Measured: log2 fold change

IRF2BPL (UniProt Q9H1B7)
UniProt Q9H1B7, sequence (Q9H1B7 whole entry, looked up): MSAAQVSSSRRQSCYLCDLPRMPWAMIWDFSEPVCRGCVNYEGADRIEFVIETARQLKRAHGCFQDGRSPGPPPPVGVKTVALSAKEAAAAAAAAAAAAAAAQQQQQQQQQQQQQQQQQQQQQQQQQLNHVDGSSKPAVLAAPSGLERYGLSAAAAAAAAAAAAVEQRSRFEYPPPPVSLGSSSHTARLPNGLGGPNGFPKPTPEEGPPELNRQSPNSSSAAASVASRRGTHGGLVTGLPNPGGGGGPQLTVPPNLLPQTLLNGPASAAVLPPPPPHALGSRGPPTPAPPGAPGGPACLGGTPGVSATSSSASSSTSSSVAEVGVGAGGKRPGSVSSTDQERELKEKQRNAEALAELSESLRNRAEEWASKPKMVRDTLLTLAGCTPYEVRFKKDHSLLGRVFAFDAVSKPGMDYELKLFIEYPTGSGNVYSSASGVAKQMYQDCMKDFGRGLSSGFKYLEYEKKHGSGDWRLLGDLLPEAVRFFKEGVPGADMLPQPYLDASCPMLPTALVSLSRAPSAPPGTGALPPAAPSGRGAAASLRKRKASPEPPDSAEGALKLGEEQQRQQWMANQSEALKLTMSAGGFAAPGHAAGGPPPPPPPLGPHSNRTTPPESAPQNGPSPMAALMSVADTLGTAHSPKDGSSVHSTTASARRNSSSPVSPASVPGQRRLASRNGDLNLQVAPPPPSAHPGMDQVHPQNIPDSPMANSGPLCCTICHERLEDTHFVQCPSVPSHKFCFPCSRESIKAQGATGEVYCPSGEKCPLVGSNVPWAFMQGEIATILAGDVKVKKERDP
inactive: [1] 0.013 | [2] -0.006 | [3] 0.015 | [4] 0.068 | Nexturastat A 0.038 | vemurafenib 0.014 | [5] 0.049 | [6] 0.008 | givinostat 0.05 | barasertib -0.044 | [7] 0.01 | volasertib -0.043 | [8] -0.012 | epoxomicin 0.108 | [9] -0.042 | [10] -0.023 | [11] 0.036 | rosiglitazone 0.067 | [12] -0.068 | [13] -0.018

LTV1 (UniProt Q96GA3)
UniProt Q96GA3, sequence (Q96GA3 whole entry, looked up): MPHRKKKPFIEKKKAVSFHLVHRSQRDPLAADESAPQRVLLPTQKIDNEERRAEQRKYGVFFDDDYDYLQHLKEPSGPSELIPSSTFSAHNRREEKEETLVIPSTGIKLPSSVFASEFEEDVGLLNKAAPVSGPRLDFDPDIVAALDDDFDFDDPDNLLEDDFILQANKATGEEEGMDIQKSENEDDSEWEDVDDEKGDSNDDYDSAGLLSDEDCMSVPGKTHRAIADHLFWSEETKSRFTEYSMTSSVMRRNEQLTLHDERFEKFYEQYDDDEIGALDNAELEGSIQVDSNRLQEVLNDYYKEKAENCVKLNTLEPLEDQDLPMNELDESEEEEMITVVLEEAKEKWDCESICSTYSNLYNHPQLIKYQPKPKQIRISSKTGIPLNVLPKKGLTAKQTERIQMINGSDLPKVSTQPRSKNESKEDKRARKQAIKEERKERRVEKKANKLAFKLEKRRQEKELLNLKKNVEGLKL
inactive: [1] 0.044 | [2] -0.04 | [3] -0.04 | [4] -0.035 | Nexturastat A 0.248 | vemurafenib -0.075 | [5] -0.008 | [6] -0.011 | givinostat -0.025 | barasertib -0.075 | [7] 0.09 | volasertib 0.004 | [8] 0.06 | epoxomicin -0.109 | [9] 0.021 | [10] 0.023 | [11] -0.049 | rosiglitazone -0.032 | [12] 0.189 | [13] 0.104

MAPKAPK2 (UniProt P49137)
UniProt P49137, sequence (P49137 whole entry, looked up): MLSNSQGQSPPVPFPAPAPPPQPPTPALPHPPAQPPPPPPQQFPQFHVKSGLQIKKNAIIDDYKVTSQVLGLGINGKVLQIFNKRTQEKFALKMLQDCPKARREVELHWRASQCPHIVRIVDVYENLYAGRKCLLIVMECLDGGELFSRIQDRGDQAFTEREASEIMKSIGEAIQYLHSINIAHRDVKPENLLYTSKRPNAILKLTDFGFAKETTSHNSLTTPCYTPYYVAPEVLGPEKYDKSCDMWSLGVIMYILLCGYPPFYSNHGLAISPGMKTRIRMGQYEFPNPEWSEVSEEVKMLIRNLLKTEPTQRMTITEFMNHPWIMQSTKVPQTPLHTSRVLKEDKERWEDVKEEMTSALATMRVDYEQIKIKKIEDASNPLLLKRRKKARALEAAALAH
inactive: [1] 0.077 | [2] 0.082 | [3] -0.008 | [4] 0.019 | Nexturastat A -0.047 | vemurafenib 0.074 | [5] 0.045 | [6] 0.038 | givinostat 0.026 | barasertib -0.001 | [7] -0.058 | volasertib -0.059 | [8] 0.026 | epoxomicin 0.049 | [9] 0.022 | [10] -0.002 | [11] 0.032 | rosiglitazone 0.023 | [12] -0.007 | [13] -0.018

IGF2R (UniProt P11717)
active: [7] -1.09 | volasertib -0.875 | [13] -0.607
inactive: [1] -0.039 | [2] -0.016 | [3] 0.037 | [4] -0.004 | Nexturastat A 0.014 | vemurafenib -0.022 | [5] -0.007 | [6] -0.036 | givinostat -0.018 | barasertib 0.002 | [8] -0.033 | epoxomicin 0.002 | [9] 0.018 | [10] -0.013 | [11] -0.023 | rosiglitazone -0.024 | [12] -0.013

LMF2 (UniProt Q9BU23)
UniProt Q9BU23, sequence (Q9BU23 whole entry, looked up): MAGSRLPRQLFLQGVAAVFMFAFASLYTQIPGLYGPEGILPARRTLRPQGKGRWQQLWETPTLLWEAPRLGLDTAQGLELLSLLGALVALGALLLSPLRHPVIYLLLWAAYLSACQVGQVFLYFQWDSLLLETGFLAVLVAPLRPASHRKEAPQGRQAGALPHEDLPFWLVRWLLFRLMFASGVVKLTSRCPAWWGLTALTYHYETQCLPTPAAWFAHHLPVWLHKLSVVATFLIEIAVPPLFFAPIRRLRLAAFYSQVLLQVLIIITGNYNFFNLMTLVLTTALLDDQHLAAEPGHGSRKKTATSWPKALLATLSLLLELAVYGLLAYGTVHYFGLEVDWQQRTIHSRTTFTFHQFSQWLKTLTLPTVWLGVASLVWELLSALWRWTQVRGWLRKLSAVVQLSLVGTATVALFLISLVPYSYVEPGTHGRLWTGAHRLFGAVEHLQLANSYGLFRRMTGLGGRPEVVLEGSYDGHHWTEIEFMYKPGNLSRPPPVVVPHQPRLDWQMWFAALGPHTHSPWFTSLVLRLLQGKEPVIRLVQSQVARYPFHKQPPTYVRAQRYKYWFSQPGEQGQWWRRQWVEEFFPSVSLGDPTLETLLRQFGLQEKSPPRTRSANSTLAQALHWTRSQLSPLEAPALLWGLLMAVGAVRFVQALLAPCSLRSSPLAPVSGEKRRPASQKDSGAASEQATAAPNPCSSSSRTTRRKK
active: volasertib -0.332
inactive: [1] 0.009 | [2] -0.07 | [3] 0.025 | [4] -0.078 | Nexturastat A -0.022 | vemurafenib 0.067 | [5] -0.022 | [6] 0.016 | givinostat 0.033 | barasertib -0.002 | [7] -0.109 | [8] -0.027 | epoxomicin 0 | [9] -0.053 | [10] 0.12 | [11] -0.017 | rosiglitazone 0.039 | [12] -0.007 | [13] -0.035

KIF3A (UniProt Q9Y496)
UniProt Q9Y496, sequence (Q9Y496 whole entry, looked up): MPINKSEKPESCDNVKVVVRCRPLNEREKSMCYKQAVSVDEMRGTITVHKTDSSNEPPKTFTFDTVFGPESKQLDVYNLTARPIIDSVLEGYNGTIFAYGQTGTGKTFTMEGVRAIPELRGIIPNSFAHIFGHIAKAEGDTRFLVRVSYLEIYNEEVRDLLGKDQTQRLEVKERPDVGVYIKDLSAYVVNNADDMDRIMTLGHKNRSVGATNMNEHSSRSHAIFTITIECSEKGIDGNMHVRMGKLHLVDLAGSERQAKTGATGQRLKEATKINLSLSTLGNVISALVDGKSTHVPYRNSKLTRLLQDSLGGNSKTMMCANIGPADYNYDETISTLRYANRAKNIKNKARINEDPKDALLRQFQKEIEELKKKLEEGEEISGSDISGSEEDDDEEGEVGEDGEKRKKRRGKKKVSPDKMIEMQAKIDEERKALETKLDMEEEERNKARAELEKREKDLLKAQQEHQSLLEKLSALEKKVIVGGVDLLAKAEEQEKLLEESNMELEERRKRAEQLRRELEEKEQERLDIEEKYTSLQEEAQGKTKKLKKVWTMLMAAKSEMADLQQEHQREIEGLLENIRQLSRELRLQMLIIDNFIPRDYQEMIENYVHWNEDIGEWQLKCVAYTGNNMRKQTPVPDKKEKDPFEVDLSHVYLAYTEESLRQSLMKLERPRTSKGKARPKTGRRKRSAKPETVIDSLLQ
inactive: [1] -0.041 | [2] -0.013 | [3] -0.076 | [4] 0 | Nexturastat A 0.029 | vemurafenib -0.002 | [5] 0.062 | [6] 0.045 | givinostat 0.074 | barasertib -0.041 | [7] 0.036 | volasertib -0.039 | [8] -0.187 | epoxomicin 0.068 | [9] -0.004 | [10] -0.093 | [11] 0.032 | rosiglitazone 0.174 | [12] -0.023 | [13] -0.162

MARK3 (UniProt P27448)
UniProt P27448, sequence (P27448 whole entry, looked up): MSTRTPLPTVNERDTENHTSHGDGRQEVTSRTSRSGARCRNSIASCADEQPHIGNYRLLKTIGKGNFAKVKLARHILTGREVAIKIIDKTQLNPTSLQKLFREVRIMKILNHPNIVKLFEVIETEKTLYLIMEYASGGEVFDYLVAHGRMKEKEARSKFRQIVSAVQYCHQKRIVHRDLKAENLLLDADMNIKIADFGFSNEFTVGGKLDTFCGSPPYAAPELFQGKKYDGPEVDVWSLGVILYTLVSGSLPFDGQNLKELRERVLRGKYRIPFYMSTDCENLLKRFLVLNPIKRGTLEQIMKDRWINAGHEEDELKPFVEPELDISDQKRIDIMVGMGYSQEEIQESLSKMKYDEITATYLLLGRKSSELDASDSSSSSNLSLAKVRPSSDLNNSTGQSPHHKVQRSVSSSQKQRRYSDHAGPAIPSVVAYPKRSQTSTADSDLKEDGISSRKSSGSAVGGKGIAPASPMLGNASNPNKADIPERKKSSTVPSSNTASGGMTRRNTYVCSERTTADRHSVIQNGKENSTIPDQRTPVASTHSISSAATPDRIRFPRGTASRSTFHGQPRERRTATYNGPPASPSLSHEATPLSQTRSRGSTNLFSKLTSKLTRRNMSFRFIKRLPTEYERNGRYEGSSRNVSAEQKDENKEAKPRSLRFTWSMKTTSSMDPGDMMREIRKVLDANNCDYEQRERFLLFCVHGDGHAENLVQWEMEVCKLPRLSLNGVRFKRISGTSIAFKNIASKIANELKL
inactive: [1] -0.017 | [2] 0.02 | [3] 0.067 | [4] -0.029 | Nexturastat A 0.074 | vemurafenib 0 | [5] 0.004 | [6] 0.077 | givinostat 0.038 | barasertib 0.023 | [7] -0.057 | volasertib -0.078 | [8] 0.097 | epoxomicin 0.019 | [9] -0.03 | [10] -0.019 | [11] 0.055 | rosiglitazone 0.049 | [12] 0.051
active: [13] -0.549

LDLR (UniProt P01130)
UniProt P01130, sequence (P01130 whole entry, looked up): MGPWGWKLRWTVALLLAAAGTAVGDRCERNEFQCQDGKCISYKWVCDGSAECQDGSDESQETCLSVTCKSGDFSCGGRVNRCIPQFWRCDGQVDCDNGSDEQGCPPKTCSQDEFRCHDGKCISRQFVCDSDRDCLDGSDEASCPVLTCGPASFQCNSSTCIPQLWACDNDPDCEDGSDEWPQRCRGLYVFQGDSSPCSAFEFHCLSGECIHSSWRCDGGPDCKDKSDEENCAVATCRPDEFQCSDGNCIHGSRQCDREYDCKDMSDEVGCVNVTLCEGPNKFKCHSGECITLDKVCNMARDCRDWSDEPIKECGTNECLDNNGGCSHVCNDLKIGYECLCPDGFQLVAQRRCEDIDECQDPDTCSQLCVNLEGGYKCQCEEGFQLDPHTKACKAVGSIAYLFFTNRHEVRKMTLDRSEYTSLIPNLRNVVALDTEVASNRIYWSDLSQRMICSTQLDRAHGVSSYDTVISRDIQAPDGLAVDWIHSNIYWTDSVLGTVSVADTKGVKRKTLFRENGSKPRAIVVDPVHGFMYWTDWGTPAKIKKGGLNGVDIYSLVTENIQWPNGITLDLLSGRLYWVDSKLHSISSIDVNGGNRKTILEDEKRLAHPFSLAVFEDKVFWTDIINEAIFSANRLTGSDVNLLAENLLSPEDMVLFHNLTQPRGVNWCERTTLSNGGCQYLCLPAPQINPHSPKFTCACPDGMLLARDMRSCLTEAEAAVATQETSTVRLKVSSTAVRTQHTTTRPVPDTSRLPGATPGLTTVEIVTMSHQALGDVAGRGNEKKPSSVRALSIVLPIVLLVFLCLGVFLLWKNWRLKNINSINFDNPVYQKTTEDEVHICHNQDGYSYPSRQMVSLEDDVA
inactive: [1] -0.063 | [2] 0.006 | [3] 0.006 | [4] 0.01 | Nexturastat A 0 | vemurafenib -0.022 | [5] -0.073 | [6] -0.018 | givinostat -0.03 | barasertib 0.019 | [7] -0.135 | volasertib -0.176 | [8] -0.028 | epoxomicin 0.031 | [9] -0.007 | [10] 0.058 | [11] -0.059 | rosiglitazone 0.009 | [12] -0.004 | [13] 0.064
